Measurements published in article PMC13494018.

B1: design_623_6e2e8b1f-5d9a-4413-9869-27a184816b12_1293_dldesign_0_cycle1_af2pred (protein)
chain: DAIRARAAEVKERAERLLEEGKRLPEIEEQVREMAESAKALADDALAAAATDPAQARLALAAAEALVRSLELLVERAKEEA
B2: design_622_fcc41892-afde-4fb9-b6e8-b664fffd6a75_2272_dldesign_0_cycle1_af2pred (protein)
chain: DEAKKQLEIATKMAEYALKQAEAALKDGRTAGTVVPAQVKTLKLLAESAEATGLEEAKKKAEEFKKKAKELEKAAEKAK
B3: design_623_6e2e8b1f-5d9a-4413-9869-27a184816b12_1233_dldesign_0_cycle1_af2pred (protein)
chain: DAATQAKVKELAEKALNGTPEEAYKATAEAFKISEQAGMEVLAAAAKGKPENAHAALSAYAAGLVAAKKAA
B4: design_622_fcc41892-afde-4fb9-b6e8-b664fffd6a75_2371_dldesign_0_cycle1_af2pred (protein)
chain: SAAAAESNQELAKQLKAIAQANAKAGDAEAVERVARSAAAAAKAVSEHPEAQKALTEAAKEAQKLAQQVKAA
B5: design_622_fcc41892-afde-4fb9-b6e8-b664fffd6a75_2361_dldesign_0_cycle1_af2pred (protein)
chain: EQEKKAKELLKKVKELAKKAEETIKAGIAAGLPKEEIVGKGGELVVEAAKKAAELARVGTPEQAAEARKIVAAAIKYLLKVAAA
B6: design_623_6e2e8b1f-5d9a-4413-9869-27a184816b12_532_dldesign_0_cycle1_af2pred (protein)
chain: AAVAAAIAAGEAAIKTVEALTKQAKTATPEERKAIAEQLRAAAVTLMNAAVASSPAYSPKFGAAAVEALQAAAEAG
B7: design_623_6e2e8b1f-5d9a-4413-9869-27a184816b12_569_dldesign_0_cycle1_af2pred (protein)
chain: NAAAQATVAAIVKQLRKRAEEEAGNPEIAKALKDGAEAVKEAGKKGIGAAVETLKETYAKVAELRAAQAAA
B8: design_623_6e2e8b1f-5d9a-4413-9869-27a184816b12_254_dldesign_0_cycle1_af2pred (protein)
chain: DDLTQAQIALAAAQALIKNAKAVLEDKSASEETLKSAAEAMEVAIQLAKQAEKLAKKADPELAKKAKEVKKEAEKVKKELEKKI
B9: design_622_fcc41892-afde-4fb9-b6e8-b664fffd6a75_1873_dldesign_0_cycle1_af2pred (protein)
chain: NALVQAGKIAAQAAVSLAKNAIAHADEMSPEGLQGAIDVATALIEYAEKAAKEDPEVAKLVEEAKKLVAEAKAVLAAR
B10: design_622_fcc41892-afde-4fb9-b6e8-b664fffd6a75_2129_dldesign_0_cycle1_af2pred (protein)
chain: AAAEAAARAALLAEGLALAHQAATFAAMAEYSPGVAPLAERARARLEAVTAAATPEVAAEIRAAYEASLARVRAALA
B11: design_623_6e2e8b1f-5d9a-4413-9869-27a184816b12_681_dldesign_0_cycle1_af2pred (protein)
chain: MEEIKEKAKELAETVEAIGEELAKFGLETGNENAITAGVNTAKHVAKYAERLSPEAGKIAEKTKEKVEKLGKKAKAEIAA
B12: design_623_6e2e8b1f-5d9a-4413-9869-27a184816b12_1352_dldesign_0_cycle1_af2pred (protein)
chain: AAEARKAEAVARAKAAAQNAKLVAEGAGEAFAAEAAEVAALAKQAATSTAEEAEKLAEQAAAKTVAMTRAAIALHAAA
B13: design_623_6e2e8b1f-5d9a-4413-9869-27a184816b12_1355_dldesign_0_cycle1_af2pred (protein)
chain: AVAQQALATAQRNLERAKEYAKAGDVKAATAFATTAITLAQAVAATDPALAPQAQAIIDQAQAVIEEAKA
B14: design_622_fcc41892-afde-4fb9-b6e8-b664fffd6a75_1610_dldesign_0_cycle1_af2pred (protein)
chain: DDAAKLASLREFLAQLVEIAKAGNAEQARVMARNARAAARSVAAAVASAAEALALGAEAEAEILAIAQEKAAAA
B15: design_623_6e2e8b1f-5d9a-4413-9869-27a184816b12_1170_dldesign_0_cycle1_af2pred (protein)
chain: MSQAVLNTAKIAIETAGRSSPEEAKKLVEQAVDIASSASDENKKELVKYAKELAKKDPSSKEFYEAAAKKIEATL
B16: design_622_fcc41892-afde-4fb9-b6e8-b664fffd6a75_1948_dldesign_0_cycle1_af2pred (protein)
chain: SEEALLLANQGVALASQGLIAGDDAKVKEGIKKIEEAKKLASPELAKTFDKLKATVEAMAAGTAAARAAAAAAA
B17: design_622_fcc41892-afde-4fb9-b6e8-b664fffd6a75_1677_dldesign_0_cycle1_af2pred (protein)
chain: MEELEELKERSEEVKKRAEEAKKKGEELKKKSPKTAVAGNAVIALAKSAKELAEDPEKVEQAEKVLEIAEAIIKAA
B18: design_623_6e2e8b1f-5d9a-4413-9869-27a184816b12_1249_dldesign_0_cycle1_af2pred (protein)
chain: AEAAKAAALEVLALAQEYYDQAKKNAAKIAPEKLKKADEAYAKALAALAAGDYGLAAHYAMLAYSYSSTGLQEA
B19: design_622_fcc41892-afde-4fb9-b6e8-b664fffd6a75_2191_dldesign_0_cycle1_af2pred (protein)
chain: MKEEVEKLKKEAEKLVKEAKAAAEAGDSGKAVSLASEAFKVARELEKLPESKELGKELKAKAHEVLTLAAK
B20: design_622_fcc41892-afde-4fb9-b6e8-b664fffd6a75_1878_dldesign_0_cycle1_af2pred (protein)
chain: GRQQELNQALGLTLEAAKKASELNKEVLPLVNEAASLIAKAYLTGDKELLKKAIEKLKKAAELASEEVKVLLKKAAEHAKKAIEL
B21: design_622_fcc41892-afde-4fb9-b6e8-b664fffd6a75_2349_dldesign_0_cycle1_af2pred (protein)
chain: LTEELARETARGQRYAAELIALDPAAQELLEQVRRLSAAALQALLAGDEELAKKLAEEVKRLAEEIKARAEALK
B22: design_623_6e2e8b1f-5d9a-4413-9869-27a184816b12_258_dldesign_0_cycle1_af2pred (protein)
chain: ASEAAAQTITRGVAELRERFADLSPEALAALAAAQQAALLAAIQGDFEAAAAEVVRGAEAVGAISPHTEEIRALGRATAERILALA
B23: design_623_6e2e8b1f-5d9a-4413-9869-27a184816b12_997_dldesign_0_cycle1_af2pred (protein)
chain: EGEKLWKEAKALTDQAKALAAQAQATTDAAQAKQYAIEAAAATTEAMRLASEAARLLGPEKQEEANRLVQEATQALVAATQAAQALA
B24: design_623_6e2e8b1f-5d9a-4413-9869-27a184816b12_67_dldesign_0_cycle1_af2pred (protein)
chain: SREEELERVEEAIATARDVLAGAELTAAQVSPELAAAALRSAARTAVVLFEGEARRAEDEEARERLRKAAEEARKVAA
B25: design_622_fcc41892-afde-4fb9-b6e8-b664fffd6a75_1828_dldesign_0_cycle1_af2pred (protein)
chain: EAAAREAAARRLAAALEAAEAAAAGPLGPRVAVAAAEVALEVLAAHPRLSPEAVRAAHRLLVLGGRAAGILAA
B26: design_623_6e2e8b1f-5d9a-4413-9869-27a184816b12_1303_dldesign_0_cycle1_af2pred (protein)
chain: AAAQADALTARGKELYAEGKKKYKEGKKEEAAKLFFEAANDYMRAASLYSKVDPAQAVAALEQMEKAIEEYKKAKE
B27: design_622_fcc41892-afde-4fb9-b6e8-b664fffd6a75_2288_dldesign_0_cycle1_af2pred (protein)
chain: SAEEEVLAKVKELRDKVEAAAADPAKAAEGAALAQEALAFLEENLPVIRAGGQELKDAVHALLRAIARHNAVYN
B28: design_623_6e2e8b1f-5d9a-4413-9869-27a184816b12_287_dldesign_0_cycle1_af2pred (protein)
chain: AAAAKAALAAAKAKADEVAKYAEEVDPELGKEIKAKQADLTKAAQDGLAISPALAKGAANMLAAYAESAKKKAEKLAKEK
B29: design_623_6e2e8b1f-5d9a-4413-9869-27a184816b12_824_dldesign_0_cycle1_af2pred (protein)
chain: MEEKIKEAEKLYLEGLKAAGAAHAAIVKGDVAAAKKALEKLKEIAEKLKELGKESEEAKKIAENAEKLYEVTKAAVDAAAAA
B30: design_623_6e2e8b1f-5d9a-4413-9869-27a184816b12_262_dldesign_0_cycle1_af2pred (protein)
chain: GAAEARAQAEKTFAEAIEVGKEALKEAEKLKEKDKEKAEKYIKKINELLHELFRAMALSMTDPEAGLKAIEEQLKKLKEVLKEIKE
B31: design_622_fcc41892-afde-4fb9-b6e8-b664fffd6a75_1795_dldesign_0_cycle1_af2pred (protein)
chain: ANAQLAKGYLTAGQVYLQSPDAAYQEQAATAAQAAAAYAEADPAMADLAKQAKALEAEAKAKAAAAKAAA
B32: design_623_6e2e8b1f-5d9a-4413-9869-27a184816b12_1242_dldesign_0_cycle1_af2pred (protein)
chain: AAARRTALGLQRGASVIAYAKEVGVPEAGRRAGLLVVLALAGGAALGAAAAAAAEALAEELAAAGYPGFGTFVRGILRAARAEAA
B33: design_623_6e2e8b1f-5d9a-4413-9869-27a184816b12_873_dldesign_0_cycle1_af2pred (protein)
chain: SENVKKAKALAAKSKELLEKAKKGDAETAQKALKEISKLANELAKLATSSPAADQAATNAALAVAVEAAEEASKIAREKKA
B34: design_622_fcc41892-afde-4fb9-b6e8-b664fffd6a75_1801_dldesign_0_cycle1_af2pred (protein)
chain: QALLEAASAIVEAAELAAKEVGPAAANALLTEAGKLLATGEAGLKAAVAEIDKVAKQASPEVAKKLLELRDKAAA
B35: design_623_6e2e8b1f-5d9a-4413-9869-27a184816b12_1349_dldesign_0_cycle1_af2pred (protein)
chain: DRLREIAAALAKEVAEATGADPATTEKLAELLAAVLEANQQGPEAFAAAYSKLVDFTVSTGSDALLAKAGAAVSRGLRALG
B36: design_622_fcc41892-afde-4fb9-b6e8-b664fffd6a75_2329_dldesign_0_cycle1_af2pred (protein)
chain: AALREEAKKRVDAAVAAADAAAAADPLAGAIAYGELAVETARLAAELARADPAAGAEMRAKLVDISQKAIALALAAG
B37: design_623_6e2e8b1f-5d9a-4413-9869-27a184816b12_890_dldesign_0_cycle1_af2pred (protein)
chain: SPAARLMEATYRRLEEALEKLERAEELSPEEVLEAARLAEANARFARLAGRQAAAEEGTAEAAEAAAKAEALAEEAEEKAREARERLE
B38: design_623_6e2e8b1f-5d9a-4413-9869-27a184816b12_221_dldesign_0_cycle1_af2pred (protein)
chain: EEEEKRAAAKEAAALLEAAADDPATRGELVLQAIALLTRYPELAPYASAATRALALAAQEGVAAGAAALREVAAGVKALAE

target: CD276, Q5ZPR3
Sequence (Q5ZPR3 whole entry): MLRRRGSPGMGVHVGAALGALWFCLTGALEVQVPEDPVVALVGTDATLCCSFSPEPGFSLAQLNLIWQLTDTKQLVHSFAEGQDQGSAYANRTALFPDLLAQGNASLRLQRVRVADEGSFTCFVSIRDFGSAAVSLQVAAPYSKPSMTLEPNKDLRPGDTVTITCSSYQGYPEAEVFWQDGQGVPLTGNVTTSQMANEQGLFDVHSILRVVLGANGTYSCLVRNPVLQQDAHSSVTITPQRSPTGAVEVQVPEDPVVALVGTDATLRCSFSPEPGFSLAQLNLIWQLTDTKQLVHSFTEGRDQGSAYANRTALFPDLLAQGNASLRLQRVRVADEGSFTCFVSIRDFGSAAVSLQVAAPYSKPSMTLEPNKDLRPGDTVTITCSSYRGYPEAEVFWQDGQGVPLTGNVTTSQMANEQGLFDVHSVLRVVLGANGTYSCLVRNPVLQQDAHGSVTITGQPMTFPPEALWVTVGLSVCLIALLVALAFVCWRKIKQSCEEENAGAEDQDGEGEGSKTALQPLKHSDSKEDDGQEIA

Binding in a display sort, inactive:
B1 not found, B2 not found, B3 not found, B4 not found, B5 not found, B6 not found, B7 not found, B8 not found, B9 not found, B10 not found, B11 not found, B12 not found, B13 not found, B14 not found, B15 not found, B16 not found, B17 not found, B18 not found, B19 not found, B20 not found, B21 not found, B22 not found, B23 not found, B24 not found, B25 not found, B26 not found, B27 not found, B28 not found, B29 not found, B30 not found, B31 not found, B32 not found, B33 not found, B34 not found, B35 not found, B36 not found, B37 not found, B38 not found
